RXFP1 antagonist = antagonists of human relaxin receptor RXFP1; activity change, negative = inhibition, % at 57.5 µM; 0.59% of 350,000 active; AID 1259400; HEK293-RXFP1, relaxin-stimulated cAMP HTRF, 30 min; stronger effect = lower value;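 active = activity change of -60% or lower, but not beyond a set lower limit; inconclusive = change between -60% and -40%, or beyond the set limit; inactive = change above -40%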; note: % is set by controls: 0 for no effect and ±100 for the full control effect
Target sequence (Q9HBX9 whole entry, looked up): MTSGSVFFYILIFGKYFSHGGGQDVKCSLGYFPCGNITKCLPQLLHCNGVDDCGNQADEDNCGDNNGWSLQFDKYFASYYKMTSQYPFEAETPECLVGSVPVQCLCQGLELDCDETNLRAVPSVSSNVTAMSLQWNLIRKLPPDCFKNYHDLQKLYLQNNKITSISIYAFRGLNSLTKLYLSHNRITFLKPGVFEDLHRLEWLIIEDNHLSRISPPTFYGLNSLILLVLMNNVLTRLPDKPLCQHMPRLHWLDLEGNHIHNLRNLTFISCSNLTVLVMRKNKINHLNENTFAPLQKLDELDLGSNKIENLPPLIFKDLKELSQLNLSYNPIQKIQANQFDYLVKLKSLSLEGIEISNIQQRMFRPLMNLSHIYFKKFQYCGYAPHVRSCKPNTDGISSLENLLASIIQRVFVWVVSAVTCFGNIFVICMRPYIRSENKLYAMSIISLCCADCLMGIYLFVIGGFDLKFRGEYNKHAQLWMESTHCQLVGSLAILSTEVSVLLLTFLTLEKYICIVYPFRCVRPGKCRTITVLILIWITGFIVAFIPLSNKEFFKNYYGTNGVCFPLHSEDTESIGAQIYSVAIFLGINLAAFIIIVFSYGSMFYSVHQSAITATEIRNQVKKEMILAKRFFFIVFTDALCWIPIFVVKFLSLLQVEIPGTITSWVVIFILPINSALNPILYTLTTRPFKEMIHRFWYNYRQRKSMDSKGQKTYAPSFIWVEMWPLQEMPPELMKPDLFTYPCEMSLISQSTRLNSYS
GRP78 ERSR act = induces the endoplasmic reticulum stress response in human glioma cells. U87-MG GRP78 promoter luciferase reporter, 16 h. Potency, µM, inactives show at the top dose activation, hits mostly activators. 0.02% of 420,000 active; note: potency is the fitted concentration of half-maximal effect; series mostly up to about 76 µM; % of control where 0% means no effect; nearly all actives have a fitted effect of over 35% in size
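Stably transfected U87-MG glioma cells carrying a GRP78-based luciferase sensor; 16 h compound incubation. Luminescence end-point read 10 min after Bright-Glo addition at room temperature.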
RXFP1 agonist = RXFP1 (human) receptor agonism; Q9HBX9; HEK293T-RXFP1 cAMP TR-FRET, 30 min; response scale: percent of porcine relaxin response, buffer zero; Potency, µM (titrated, usually from 57.5 µM), inactives show at the highest dose activation, most hits filed as activators; 0.3% of 370,000 active; AID 2676; note: potency is the fitted concentration of half-maximal effect; % is set by controls: 0 for no effect and ±100 for the full control effect; nearly all actives have a fitted effect of over 60% in size
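HEK293T cells stably expressing RXFP1 were pretreated with the PDE4 inhibitor Ro 20174, exposed to compounds for 30 min at 37C, lysed, and cAMP was read by TR-FRET. Data normalized to buffer (basal) and 29 nM porcine relaxin (100%).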
PTHR1 ag = agonists of human PTHR1 parathyroid hormone receptor. Q03431. HEK293 GP2 PTHR1 cells, GloSensor cAMP luminescence, 1 h. Potency, µM (titrated, usually from 115 µM), inactives show top-dose activation, hits mostly activators. 0.075% of 410,000 active. AID 743266; note: potency is the fitted concentration of half-maximal effect; nearly all actives have a fitted effect of over 55% in size
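HEK-293-derived GP2 cells expressing PTHR1 and a GloSensor cAMP reporter, 3,000/well, plated overnight, given luciferin plus IBMX (each 0.5 mM as added) for 1 h at 37 °C, then compound for 1 h at 37 °C. Luminescence was read after 15 min at room temperature.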
KCNH2 WT inh = blocks the wildtype human KCNH2 potassium channel; Q12809; U2OS, BacMam KCNH2, thallium flux FluxOr; stronger effect = lower value; activity change, % at 1.84 µM; 0.37% of 340,000 active; AID 720551;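 active = maximum activity change below -70%; inconclusive = maximum activity change between -70% and -50%; inactive = maximum activity change above -50%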; note: % is set by controls: 0 for no effect and ±100 for the full control effect
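U2OS cells were transduced with wild-type KCNH2 virus (2.03 x 10^8 / mL) for 4 h at room temperature, then cultured overnight at 37 C. Thallium flux was read with FluxOr dye. Rate constants were normalized to DMSO controls.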
KCNH2 3.1 block = KCNH2 3.1 (human) potassium channel inhibition | AID 720553 | activity change, % (tested at about 1.8 µM) | 0.95% of 340,000 active | U2OS KCNH2 3.1, thallium flux FluxOr; stronger effect = lower value;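 active = maximum activity change below -70%; inconclusive = maximum activity change from -70% to -50%; inactive = maximum activity change above -50%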;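 note: thallium influx rate constant from kinetic fluorescence after stimulation buffer; % is set by controls: 0 for no effect and ±100 for the full control effect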
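Measured as rate of thallium-driven FluxOr signal in transduced U2OS cells carrying the 3.1 channel, read kinetically for 2 min upon stimulation; values are rate constants scaled to DMSO control wells.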
* marks the source's active call; other numbers are inactive results; i = inactive; ? = inconclusive; . = no result given; [ ] = another dose, or the depositor's remark. Most compounds without a hit are left out; they make up all but 1.4% or so of the library. Unless noted, calls come from the whole dose curve; as a rule, active = well fitted curve in the direction sought with a large enough effect; inconclusive = small, poorly fitted or top-dose-only effect, or another doubt; inactive = no such curve, though single readings can be large; an effect the other way counts as inactive or inconclusive.

SMILES | RXFP1 antagonist | GRP78 ERSR act | RXFP1 agonist | PTHR1 ag | KCNH2 WT inh | KCNH2 3.1 block
COc1ccccc1CC(NC(C)=O)C(=O)N1CCN(C(=O)c2cccs2)CC1 (stereo unspecified) | -8 | -4% | 2% | i | 10 | 14
CC1(C(=O)NS(=O)(=O)c2ccc(F)cc2F)CCN1C(=O)c1cccc(F)c1 (stereo unspecified) | . | -5% | . | 0% | . | .
COc1ccc(/C=C(/NC(=O)c2ccc([N+](=O)[O-])cc2)C(=O)NCCCN(C)C)cc1 | 6 | -5% | -1% | i | -84* | ?
COc1ccccc1-c1ncnn1-c1sc2c(c1C#N)CCCCC2 | -5 | 2% | -3% | -30% | . | .
CCOC(=O)N1CCN(S(=O)(=O)c2ccc(C(=O)Nc3sc4c(c3C(=O)OC)CCN(C)C4)cc2)CC1 | -5 | -18% | 2% | -24% | -4 | 0
COc1cc(/C=C\C(=O)OCn2nnc3ccccc3c2=O)cc(OC)c1OC | -3 | 5% | 1% | -12% | -2 | 26
Cc1ccc(Cl)cc1NC(=O)C(NS(=O)(=O)c1cccs1)c1ccccc1 (stereo unspecified) | 13 | -3% | 0% | -37% | -119* | -14
Cc1ccc(CC(=O)Nc2ccccc2N2CCOCC2)cc1C | -12 | -1% | 0% | -6%[57.5 µM] | -7 | -7
COc1ccc(OC)c(NC(=O)CCCN2C(=O)C3C4C=CC(C4)C3C2=O)c1 (stereo unspecified) | -4 | -5% | 4% | -16%[57.5 µM] | 0 | 21
CCN(CC)CCOc1ccc(C(O)(Cc2ccc(Cl)cc2)c2ccc(C)cc2)cc1 (stereo unspecified) | -91* | -3% | . | . | . | .
CCCCNC(=O)Cc1coc2ccc3ccccc3c12 | -1 | 1% | 1% | -2%[57.5 µM] | -8 | -6
COC(=O)c1c(NC(=O)CCCC(=O)O)sc(C)c1C | -2 | -2% | 3% | -8%[57.5 µM] | 4 | -83*
O=C(NCCCN1CCN(CCCNC(=O)c2cccc(Cl)c2)CC1)c1cccc(Cl)c1 | -6 | -4% | 4% | i | -100* | -89*
Cc1cc(N2CCN(S(=O)(=O)c3ccc(Cl)cc3)CC2)c2ccccc2n1 | -25 | -4% | 1% | -33%[57.5 µM] | ? | -95*
COc1ccc(C(=O)C2CCCN(Cc3cccn3-c3ccc(Cl)cn3)C2)c(OC)c1 (stereo unspecified) | ? | -10% | -1% | -27% | -30 | -73*
NS(=O)(=O)c1ccc(CCNC(=O)C2CCN(c3ncnc4c3nc3n4CCCCC3)CC2)cc1 | 15 | -7% | 16µM* | i | 5 | 17
N#C/C(=C/c1ccc2c(c1)OCO2)C(=O)NCCc1c[nH]c2ccccc12 | -30 | -3% | -1% | i | -10 | -74*
COC(=O)C1=C(C(=O)OC)[C@@H]2Nc3ccccc3[C@@]23C[C@@H](C(=O)OC)N=C3N1 | . | -2% | 9% | -2% | . | .
CCOc1cccc(CN2CCC(n3nccc3NC(=O)c3ccc4c(c3)OCO4)CC2)c1 | -5 | -4% | 2% | -20% | 19 | -5
CC[C@H](C)[C@H](NC(=O)[C@H](Cc1ccc(O)cc1)NC(=O)[C@@H]1CCCN1C(=O)[C@@H](NC(=O)[C@@H](N)CCCCN)[C@@H](C)CC)C(=O)N[C@@H](CC(C)C)C(=O)O | . | -4% | . | . | . | .
Cc1cccc(NC2=CC(c3cccc(Br)c3)N(c3cccc(C)c3)C2=O)c1 (stereo unspecified) | -32 | -4% | 2% | -14% | . | .
COc1ccc(C2=C(N3CCN(c4cc(Cl)ccc4C)CC3)c3ccccc3C2=O)cc1 | -7 | -2% | 6% | -13% | . | .
COC(=O)[C@]12CCCCC=C1N(Cc1ccco1)C(=O)[C@H](CC(=O)NCCCN1CCCC1=O)C2 | . | . | . | -3% | . | .
CCc1ccc(-c2nc(NC(=S)NC(=O)c3cccs3)sc2C)cc1 | -14 | -1% | 2% | -35%[57.5 µM] | -3 | 5
Cc1nnnn1/C(=C\c1ccccc1)C(=O)OCC(=O)Nc1cccc(S(=O)(=O)N(C)C)c1 | ? | -14% | -1% | -44% | -14 | 28
SMILES | RXFP1 antagonist | GRP78 ERSR act | RXFP1 agonist | PTHR1 ag | KCNH2 WT inh | KCNH2 3.1 block
CCOC(=O)C1CCCN(Cc2nc(N)nc(Nc3ccc(OC)cc3)n2)C1 (stereo unspecified) | -5 | -10% | 2% | i | 2 | -37
Cc1ccccc1C(=O)/C=C1/SCC(=O)N1C | 6 | -4% | 2% | i | -8 | -82*
CCc1ccc(-c2nc(NC(=O)c3ccc(OCC(=O)Nc4ccc(F)cc4)c(OC)c3)sc2C)cc1 | 9 | -3% | 32µM* | -8% | 6 | -26
CNc1c([N+](=O)[O-])cnn1-c1ccccn1 | 3 | -4% | 1% | i | 0 | 1
COc1ccccc1N(C)S(=O)(=O)c1ccc(C(=O)OC(C)C(=O)NCc2ccc3c(c2)OCO3)cc1 (stereo unspecified) | -9 | -3% | 2% | -10% | 0 | 2
COc1ccc(Cl)cc1NC(=O)c1c(NCc2cccnc2)sc2c1CCCC2 | -22 | -1% | 2% | -3% | . | .
Cc1ccc(N=C2NC(=O)/C(=C/c3cccs3)S2)cc1C | -77* | 8% | 0% | -17% | 5 | -10
Cc1noc(C)c1C(=O)N1CCC2(CCCN(C(c3ccccc3)c3ccccc3)C2)CC1 | . | 28µM* | . | . | . | .
Cc1cccc(C(=O)Nc2nc3c(s2)CCCC3)c1 | -87* | -3% | 2% | -19% | . | .
O=C(c1ccc(-c2ccc([N+](=O)[O-])cc2)o1)N1CCCC(C(F)(F)F)C1 (stereo unspecified) | -13 | 2% | 5% | -74% | -17 | 3
COc1ccc(CCNC(=O)C2CC(=O)N(C3CCCCCCC3)C2)cc1OC (stereo unspecified) | 2 | -5% | 1% | ? | -20 | -201*
Cc1ccc(Nc2nc(N)nc(CN3CCN(Cc4ccc5c(c4)OCO5)CC3)n2)cc1Cl | -19 | -15% | 1% | -18% | -90* | -92*
COc1ccc(CN(CC(=O)NCCC(C)C)C(=O)CCC(=O)Nc2nccs2)cc1 | -69* | -3% | -4% | -20% | 1 | -13
O=C(c1ccc(-c2cccc(Cl)c2)o1)N1CCN(c2ccc([N+](=O)[O-])cc2)CC1 | -8 | -3% | 0% | -16% | ? | -101*
CCOC(=O)C1(CCc2ccccc2)CCN(Cc2ccc(OC)cc2)CC1 | 2 | -5% | -1% | i | -136* | -111*
CC(=O)c1ccc(NC(=O)CN2CCN(CC(=O)Nc3ccc(C(C)=O)cc3)CC2)cc1 | -3 | -3% | 7% | i | 6 | -102*
O=C(O)C1C2CCC(O2)C1C(=O)NCc1ccccc1Br (stereo unspecified) | 8 | -3% | -1% | -6% | -5 | 1
Cc1ccc(S(=O)(=O)Nc2ccc3[nH]c(=O)sc3c2)cc1C | -2 | -1% | -1% | -27% | . | .
COc1cc(C(=O)Nc2nc(-c3ccc(Cl)cc3)c(C)s2)ccc1OCC(=O)Nc1ccc(F)cc1 | -9 | -2% | 20µM* | -4% | -9 | -15
Brc1ccc(CN2CCSCC2)cc1 | -4 | -5% | -2% | ? | -15 | -174*
